Measurements taken from article PMC4336329 (PLoS ONE, 2015).
Hit rate of the full screen: of about 310,000 compounds, about 14,000 (4.5%) showed an effect of 50% or more. The effect is printed as a negative number. Many of the other results were omitted from the sample, so strong results are more common in it than they were.

Target: human ether-à-go-go-related gene (hERG) potassium channel (human, UniProt Q12809)
Experiment: primary screen, population patch clamp on CHO cells stably expressing hERG; higher = less effect of the substance
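Further: peak tail current of the secondary pulse compared with the same well before compound.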

human ether-à-go-go-related gene (hERG) potassium channel, sequence (Q12809 whole entry, looked up): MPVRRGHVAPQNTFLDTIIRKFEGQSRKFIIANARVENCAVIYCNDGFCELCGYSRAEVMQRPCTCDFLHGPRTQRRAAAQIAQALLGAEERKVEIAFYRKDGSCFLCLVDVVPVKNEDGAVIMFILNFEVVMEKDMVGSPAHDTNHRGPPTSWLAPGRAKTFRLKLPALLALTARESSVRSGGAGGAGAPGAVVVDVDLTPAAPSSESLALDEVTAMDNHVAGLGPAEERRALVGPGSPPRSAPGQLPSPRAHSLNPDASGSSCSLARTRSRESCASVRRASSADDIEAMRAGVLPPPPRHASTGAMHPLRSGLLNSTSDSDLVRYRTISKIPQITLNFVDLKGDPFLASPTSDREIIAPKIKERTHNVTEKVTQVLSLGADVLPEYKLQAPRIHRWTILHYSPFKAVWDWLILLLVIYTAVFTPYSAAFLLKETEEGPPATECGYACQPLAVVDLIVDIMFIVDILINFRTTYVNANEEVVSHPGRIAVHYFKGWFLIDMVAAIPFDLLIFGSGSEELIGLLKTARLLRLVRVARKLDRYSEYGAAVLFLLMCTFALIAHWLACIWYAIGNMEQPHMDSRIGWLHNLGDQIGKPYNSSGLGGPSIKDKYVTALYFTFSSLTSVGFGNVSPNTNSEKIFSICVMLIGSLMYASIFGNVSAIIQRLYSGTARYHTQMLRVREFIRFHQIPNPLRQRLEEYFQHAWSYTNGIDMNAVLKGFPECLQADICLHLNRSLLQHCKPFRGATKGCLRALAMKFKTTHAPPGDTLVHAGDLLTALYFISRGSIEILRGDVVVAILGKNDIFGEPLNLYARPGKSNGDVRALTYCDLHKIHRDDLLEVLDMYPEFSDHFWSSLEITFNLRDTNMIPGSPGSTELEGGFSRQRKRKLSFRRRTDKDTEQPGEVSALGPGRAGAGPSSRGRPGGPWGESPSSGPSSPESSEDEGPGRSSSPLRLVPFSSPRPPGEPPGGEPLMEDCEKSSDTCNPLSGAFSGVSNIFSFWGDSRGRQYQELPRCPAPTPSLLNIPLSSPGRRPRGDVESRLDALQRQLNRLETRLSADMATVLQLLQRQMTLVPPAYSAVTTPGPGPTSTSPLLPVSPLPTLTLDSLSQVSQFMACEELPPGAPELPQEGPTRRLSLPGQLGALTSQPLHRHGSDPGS

Structure (SMILES) | hERG current change (%, negative = inhibition) at 10uM [%]
CCCCN(C)C(=O)C1CCN(Cc2cccc(OCc3ccccc3)c2)CC1.O=C(O)C(=O)O | -67.7
CCOC(=O)c1[nH]ncc1CN1CCCC(C(=O)c2ccc(SC)cc2)C1 (stereo not drawn) | -73
COc1ccc(NC(=O)CN2CCN(S(=O)(=O)c3ccc(Br)cc3)CC2)c(OC)c1 | 19.8
CCCOc1ccccc1C1NC(=O)NC(C)=C1C(=O)OCc1ccccc1 (stereo not drawn) | 6.23
O=C(CSc1nnc(-c2ccco2)o1)NC(=O)Cc1ccccc1 | -5.31
CC(O)CN(Cc1ccc(Cl)cc1)CC(C)O (stereo not drawn) | 7.61
O=C(CN1CCC(n2nnc3cc(F)ccc32)CC1)NNC(=O)c1ccccc1 | -11.9
CC(=O)Nc1sc2c(c1C#N)CCC(C)C2 (stereo not drawn) | -3.48
COc1ccc(CCN(Cc2cc3ccc(C)cc3n3nnnc23)C(C)=O)cc1OC | -32.7
O=C(NCc1ccc2c(c1)OCO2)c1nn(-c2ccccc2)c(=O)c2ccccc12 | -35.1
CCN1CCN(CCCNC(=O)c2ccc3c(c2)N(Cc2ccccc2)CCS3)CC1 | -39.3
COc1ccc(/C=C/CN2CCCC(C(=O)c3cc(F)ccc3F)C2)cc1 (stereo not drawn) | -76.4
Cc1csc(NC(=O)CCc2c(C)nc3cc(-c4ccc(Cl)cc4)nn3c2C)n1 | -2.4
Cc1ccc(S(=O)(=O)N2CCC(C(=O)N3CCN(c4ccccn4)CC3)CC2)cc1 | -19.4
COc1cc(O)c(C(CCN2CCCC2)c2cc(OC)c(OC)c(OC)c2)c(OC)c1 (stereo not drawn) | -7.35
COc1ccc(CC(=O)N2CCC(Nc3nc4ccccc4n3Cc3ccc(F)cc3)CC2)cc1 | -71.7
NC(=O)C1CCN(CC(=O)NC(=O)NC2CCCC2)CC1 | 9.34
COc1ccc(N2CCN(Cc3nc(N)nc(Nc4ccccc4OC)n3)CC2)cc1 | -62
O=C(O)CCC(=O)N1CCN(c2nc(-c3ccccc3)c3ccccc3n2)CC1 | 13.7
COc1ccc(C2c3c(ccc4ccccc34)Oc3ncn4nc(-c5ccco5)nc4c32)cc1 (stereo not drawn) | -12.4
CCN(CC)C(=O)c1cc2c(=O)n3cccc(C)c3nc2s1 | 15.5

Structure (SMILES) | hERG current change (%, negative = inhibition) at 10uM [%]
COc1ccc(CN2CCN(C(=O)COc3ccc4ccccc4c3)CC2)c(OC)c1 | -52.6
O=C(c1ccc(Cn2c(=S)[nH]c3ccccc3c2=O)cc1)N1CCN(c2ccccn2)CC1 | 8.99
COc1cc(NC(=O)CC(C)n2ccnc2)cc(OC)c1 (stereo not drawn) | 10.7
NS(=O)(=O)c1cccc(NC(=O)COC(=O)CCc2ccccc2)c1 | 17
COc1cccc(OC)c1OCCNCC1COc2ccccc2O1.Cl (stereo not drawn) | -22.5
Fc1ccc(C(c2nnnn2Cc2cccs2)N2CCN(c3ccccc3)CC2)cc1 (stereo not drawn) | -21.3
Cc1ccc(Nc2ncnc3c2nnn3Cc2ccccc2)cc1 | 8.07
O=C(NCc1ccccn1)C1CCN(C(=O)c2cc3sccc3n2Cc2ccc(F)cc2)CC1 | -46.5
CCc1ccc(-c2nc(CSCC(=O)N3CCN(c4ccccn4)CC3)c(C)o2)cc1 | -50.7
Cc1cccc(-c2nc(CN3CCCC(C(=O)NC4CCCCC4)C3)c(C)o2)c1 (stereo not drawn) | -60.4
N=c1c(S(=O)(=O)c2ccc(Br)cc2)cc2c(=O)n3ccccc3nc2n1C1CCCC1 | 9.15
CC1CCN(CCCn2c(SCC(=O)NC3CCCC3)nc3ccccc3c2=O)CC1 | -77
Cc1ccc(S(=O)(=O)Nc2ccc3c(c2)nc(CCN2CCN(c4ccccn4)CC2)n3C)cc1 | -84.6
O=C(c1cc2cc(F)ccc2[nH]1)N(Cc1cccnc1)CC1CCCN(C2CCCCC2)C1 (stereo not drawn) | -77.5
O=C1CC(C(=O)N2CCc3ccccc32)CN1c1ccccc1 (stereo not drawn) | -6.98
CCc1ccc(NC(=O)Cc2ccc(-n3cccc3)cc2)cc1 | 0.973
COC(=O)c1ccccc1S(=O)(=O)N1CCC(C(=O)N2CCC2)CC1 | 3.96
CCCc1cc(=O)n(-c2nc3ccccc3s2)[nH]1 | 11.2
Cc1ccc(N(CC(O)COCc2ccco2)S(=O)(=O)c2ccc(C)cc2)cc1 (stereo not drawn) | -11.1
O=C(NCCc1ccccc1)c1ccc2c(c1)OCCCO2 | 17.4
Cc1ccc(NC(=O)CCN2C(=O)C3CC=CCC3C2=O)cc1Cl (stereo not drawn) | -10.9
